A selection: hits, their analogues and other compounds. The true share with any hit is near 3.3%.
SARS PLpro yeast – blocks SARS-CoV papain-like protease in a yeast assay. S. cerevisiae expressing SARS-CoV PLpro, growth rescue. Potency, µM (highest dose often 32.9 µM), inactives show top-dose activity, positive = growth rescue, usual class: activators. 0.19% of 330,000 active. AID 485353; calls by dose curve; note: 0% is about no effect; nearly all actives have a fitted effect of over 55% in size
Sm TGR block – inhibitors of Schistosoma mansoni thioredoxin glutathione reductase. AID 485364. purified TGR, DTNB reduction, TNB absorbance 405 nm. 3% of 360,000 active. Q962Y6. Potency, µM (highest dose often 114 µM), inactives show at the top dose activity change, negative = inhibition, actives largely listed as inhibitors; note: % is set by controls: 0 for no effect and ±100 for the full control effect; nearly all actives have a fitted effect of over 60% in size
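TGR 20 nM + NADPH 100 uM (dispensed conc.), cpd preinc 15 min RT; start with NADPH (500 uM addition) then DTNB (15 mM addition). Kinetic TNB absorbance, 405 nm filter. Four-parameter Hill fit across titration.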
AmpC inh no detg – inhibitors of E. coli AmpC beta-lactamase without detergent; 0.52% of 330,000 active; P00811; Potency, µM (highest dose often 57.1 µM), without a hit: top-dose activity change, negative = inhibition, usual class: inhibitors; AmpC nitrocefin hydrolysis, absorbance 480 nm, 0.0001% Triton;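 note: plate controls were no compound for no effect and no enzyme for full effect; nearly all actives have a fitted effect of over 20% in size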
Target sequence (P00811 whole entry, looked up): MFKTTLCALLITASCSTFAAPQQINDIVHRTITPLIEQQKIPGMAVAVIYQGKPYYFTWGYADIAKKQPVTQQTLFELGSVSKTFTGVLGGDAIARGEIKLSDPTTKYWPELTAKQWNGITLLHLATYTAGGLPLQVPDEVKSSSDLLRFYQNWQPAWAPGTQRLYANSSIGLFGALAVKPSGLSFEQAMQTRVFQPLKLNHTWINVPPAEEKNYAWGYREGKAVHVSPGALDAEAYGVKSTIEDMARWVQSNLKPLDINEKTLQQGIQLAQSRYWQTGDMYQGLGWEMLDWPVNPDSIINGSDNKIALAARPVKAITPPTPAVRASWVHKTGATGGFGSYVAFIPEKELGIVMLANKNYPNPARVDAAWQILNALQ
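20 mM phosphate pH 7.0 + 0.01% (detergent screen) or 0.0001% Triton X-100; 5.3 nM AmpC reagent; cpd preinc 15 min RT; nitrocefin (800 uM stock) to start; A480 q20 s × 4 min; Activity was normalised to no-enzyme and no-compound control wells.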
RE007 growth inh – less growth of the S. pombe RE007 Vpr strain. S. pombe RE007 Vpr strain, BacTiter-Glo ATP luminescence, 24 h. Potency, µM (doses to about 92.2 µM), inactives show at the top dose activity change, negative = less growth, most hits filed as inhibitors. 0.21% of 360,000 active; active = well fitted falling curve with a large enough effect; inconclusive = small, poorly fitted or top-dose-only effect; inactive = no such curve, though single readings can be large or run the other way; note: % is set by controls: 0 for no effect and ±100 for the full control effect; nearly all actives have a fitted effect of over 50% in size
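Fission yeast RE007 carrying one integrated HIV-1 vpr copy, seeded at OD 0.01 in PMG+AL medium with 23 nL pinned compound. Grown 24 h at 30 degrees; viability read by BacTiter-Glo luminescence after 5 min.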
TbPYK inhibitor – T. brucei pyruvate kinase inhibition | Q57TT1 | TbPYK enzyme, Kinase-Glo Plus ATP luminescence, 45 min | Potency, µM (highest dose often 76.8 µM), without a hit: top-dose activity, negative = inhibition, actives largely listed as inhibitors | 0.12% of 410,000 active | AID 624173; note: % is set by controls: 0 for no effect and ±100 for the full control effect; nearly all actives have a fitted effect of over 50% in size
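TbPYK + substrate in 50 mM TEA pH 7.2, 100 mM KCl, 10 mM MgCl2, 0.05% BSA, 0.01% Tween-20; cpd pinned; ADP 130 uM final; 45 min RT; Kinase-Glo Plus 10 min; luminescence endpoint.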
AmpC detergent – blocks E. coli AmpC beta-lactamase in detergent assay; 0.041% of 370,000 active; Potency, µM (doses to about 114 µM), for the others: top-dose activity change, negative = inhibition, most hits filed as inhibitors; P00811; AmpC hydrolysis of nitrocefin, absorbance 480 nm, 0.01% Triton; AID 485294;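 note: 0% = no-compound wells and -100% = no-enzyme wells; nearly all actives have a fitted effect of over 25% in size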
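20 mM phosphate pH 7.0 + 0.01% (detergent screen) or 0.0001% Triton X-100; 5.3 nM AmpC reagent; cpd preinc 15 min RT; nitrocefin (800 uM stock) to start; A480 q20 s × 4 min; Activity was normalised to no-enzyme and no-compound control wells.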
Numbers without * were called inactive; ? = inconclusive; / = not tested or not shown; [ ] = another dose, or the depositor's remark. Unless noted, calls come from the whole dose curve; as a rule, active = well fitted curve in the direction sought with a large enough effect; inconclusive = small, poorly fitted or top-dose-only effect, or another doubt; inactive = no such curve, though single readings can be large; an effect the other way counts as inactive or inconclusive. Potency is the fitted concentration of half-maximal effect.

SMILES	SARS PLpro yeast	Sm TGR block	AmpC inh no detg	RE007 growth inh	TbPYK inhibitor	AmpC detergent
Cc1ccc(C)c(-n2sc3ccc(F)cc3c2=O)c1	1.9%	-21.5%	-33.3%	?	?	-14.1%
CCCc1cc(NCCN(C)C)n2c(nc3ccccc32)c1C#N	-2.4%	2.8%	-13.4%	-6.2%	2.7%	-3.9%
CCOC(=O)N1CCc2c(sc(NCc3sccc3C)c2C(=O)Nc2ccc(OC)cc2OC)C1	/	?	/	/	?	11.1%
Cc1ccnc2c(N3C(=O)C4C5C=CC(C5)C4(C)C3=O)cccc12 (stereo not given)	6.5%	-2.0%	7.08µM*	-7.8%	-0.7%	?
COc1cc(-c2cc(C(=O)NCc3ccco3)c3ccccc3n2)cc(OC)c1OC	4.6%	-5.8%	158.6%	-5.3%	-3.4%	-0.8%
COc1ccc(OC)c(NC(=O)CCCc2nnc3n(C(C)C)c(=O)c4sccc4n23)c1	/	-1.6%	/	/	3.0%	10.1%
CCOCN(C(=O)CSc1nc2ccccc2[nH]1)c1c(C)cccc1CC	/	-10.2%	/	/	2.0%	-5.6%
COc1ccc(OC)c(-c2csc(NC(=O)Cc3ccc(F)cc3)n2)c1	-7.9%	11.3%	-13.8%	12.7%	-6.2%	6.0%
Cc1ccc2nc(N3C(=O)C(O)=C(C(=O)c4ccc(C)o4)C3c3ccco3)sc2c1 (stereo not given)	-2.9%	?	-47.2%	-4.8%	0.4%	-1.3%
CCc1nn2c(-c3ccco3)ccnc2c1-c1ccccc1	/	19.9%	/	/	-2.2%	1.9%
O=C1C(=O)N(CCN2CCOCC2)C(c2ccccn2)/C1=C(/O)c1ccccc1 (stereo not given)	8.6%	?	37.1%	6.0%	2.8%	-5.3%
Cc1cc(C)cc(NC(=O)c2ccc([N+](=O)[O-])o2)c1	-6.0%	35.5µM*	-21.6%	?	-0.9%	-18.1%
CCSC(=O)N=Nc1ccc(O)cc1	/	/	/	15.8µM*	-12.5%	/
Cc1cc(C)c2oc(-c3ccc(C)c(NC(=O)/C=C/c4ccco4)c3)nc2c1	/	12.6µM*	/	/	?	-3.3%
Cc1ccc(/C=C/C(=O)O)cc1S(=O)(=O)NCCCO	2.8%	39.8µM*	-21.1%	-1.7%	5.0%	6.6%
COC(=O)c1ccccc1NC(=S)NC(=O)c1ccc2c(c1)OCO2	-1.3%	11.2µM*	-24.7%	1.5%	1.9%	-13.1%
CN(C)c1ccc(CN(C(=O)c2cc3ccccc3oc2=O)C2CCS(=O)(=O)C2)cc1 (stereo not given)	0.3%	-4.6%	-4.5%	4.5%	-8.2%	-5.5%
COc1cccc(CNCCCSc2nnnn2C)c1OC	/	-3.2%	/	/	1.9%	20.9%
O=C1CC(c2ccccc2Cl)c2c(sc3c(=O)[nH]c(CCl)nc23)N1 (stereo not given)	-0.9%	25.1µM*	-52.2%	/	/	-3.1%
Cc1cc2cc(CNC(=O)Nc3ccccc3)ccc2[nH]1	-5.5%	-15.3%	22.4µM*	-8.2%	-2.5%	-3.8%
CN(C)C1(CNC(=O)COc2ccc(C(C)(C)C)cc2)CCCCC1	/	-0.4%	/	/	1.8%	18.2%
COc1ccc(N(C(=O)c2cccc(C)c2)S(=O)(=O)c2ccc(C)cc2)cc1	/	5.5%	/	/	-4.0%	16.6%
C=CCN=c1scc(-c2ccco2)n1/N=C/c1ccc(O)c(O)c1O	-0.2%	0.0%	4.47µM*	-18.8%	?	1.7%
CC(C)(C)c1csc(N/N=C/c2ccc(O)cc2)n1	7.2%	-26.9%	10µM*	-1.0%	-2.8%	-0.1%
CCN1CCN(C(c2ccccc2)c2c(O)cc(C)n(Cc3ccco3)c2=O)CC1 (stereo not given)	/	4.47µM*	/	/	-4.6%	4.5%
SMILES	SARS PLpro yeast	Sm TGR block	AmpC inh no detg	RE007 growth inh	TbPYK inhibitor	AmpC detergent
NC(=O)c1c(NC(=O)CN2C(=O)CCC2=O)sc2c1CCCCC2	4.4%	3.3%	31.6µM*	-4.4%	2.4%	-1.9%
CCC(C)NC(=O)c1c(C)oc2ncn(CC(C)C)c(=O)c12 (stereo not given)	/	-3.6%	/	/	-3.4%	14.1%
CC(C)N(C(=S)Nc1cccc(S(=O)(=O)N(C)C)c1)c1ccccc1	0.4%	11.2µM*	-20.0%	52.3%	-14.1%	1.8%
CC(=O)N1CCC2(CC1)OC(=O)C(C)=C2C(=O)NCc1cccc(Cl)c1	/	16.1%	/	/	2.3%	-1.8%
S=c1nc(-c2csc3c2CCCC3)[nH][nH]1	0.4%	35.5µM*	-50.2%	-4.0%	?	0.6%
Cn1nnnc1SCC(=O)N1c2ccccc2Sc2ccc(Cl)cc21	-2.2%	6.3%	1.26µM*	22.4%	-3.8%	1.4%
O=C1CC(c2ccc3c(c2)OCCO3)Oc2ccccc21 (stereo not given)	-14.3%	-14.1%	-8.2%	4.0%	-2.1%	-12.9%
CCN1C=C(Cc2ccc(OC)cc2)C2=C(C1)C(c1ccc(OC)cc1)C(C#N)=C(N)O2 (stereo not given)	-0.2%	35.5µM*	53.7%	-9.5%	4.0%	1.2%
O=S(=O)(N/N=C/c1ccc(N2CCOCC2)cc1)c1ccccc1	0.4%	35.5µM*	-17.1%	22.0%	-2.4%	6.7%
CCOc1ccc(-n2c(=O)c3c4c(sc3n(Cc3cccc(C)c3)c2=O)CCCC4)cc1	/	10.5%	/	/	8.4%	4.1%
Cc1ccc2c(c1)C(N1CCCC1=O)CC(c1ccco1)N2 (stereo not given)	-6.5%	10µM*	-14.4%	?	?	?
CC1=C(C)C(OCCBr)N(c2cc(O)c(Cl)cc2F)C1=O (stereo not given)	-0.1%	28.2µM*	-18.0%	7.4%	-7.1%	3.1%
Cc1ccc2nc(CN3CCN(C(=O)Nc4ccc(F)cc4)CC3)oc2c1	/	-9.3%	/	/	0.2%	-6.9%
COc1ccc(-c2nsc(NC(=O)c3cccc(OC)c3)n2)cc1	/	4.4%	/	/	1.8%	16.4%
FC(F)(F)c1cccc(NC(=S)Nc2ccc(Cl)cc2Cl)c1	-3.7%	22.4µM*	-26.3%	0.4%	-12.1%	-2.0%
Cc1ccccc1OCc1ccc(-c2nc(C#N)c(NCCCN(C)C)o2)o1	/	2.5%	/	/	-2.7%	5.0%
Cc1cc(C)c2cc3c(N)c(C(=O)N4CCc5ccccc5C4)sc3nc2c1	27.9%	-5.7%	0.316µM*	-2.4%	-14.3%	1.7%

Screening data (PubChem)
